Laboratory results as given in the supplement of paper PMC10849652.
About 7,900 targets were measured; listed, in parts, are those with a hit and a random draw of the rest. About 0.6% of all pairs of compound and target were hits. Unmarked numbers belong to inactive results.

What was measured:
Assay in all cases: log2 fold change, soluble protein after heating vs DMSO (PISA); higher = thermal stabilisation; K562 cells, 10 uM, 30 min; active = over 0.2 and 3.5 SD of the protein, either way, in both replicates (recomputed)
[1] = compound: CS(=O)(=O)c1ccc(-c2cnc(N)c(C(=O)Nc3ccccc3)n2)cc1
How it was run: (§1)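 K562 cells at 2×10^6 cells/mL were given 10 μM compound for 30 min. Aliquots then went through 3 min of heating across 48°C-58°C, were pooled, and were extracted in PBS with 0.5% NP-40 at 4°C, and the supernatant after 21,000xg for 90 min was quantified by TMTpro 16plex LC-MS/MS with channel sums equalised. Thermal stability relative to control samples, from duplicates, is given as log2 fold change.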

crizotinib = compound: C[C@@H](Oc1cc(-c2cnn(C3CCNCC3)c2)cnc1N)c1c(Cl)ccc(F)c1Cl [crizotinib]
How it was run: as §1

[2] = compound: C[C@@H]1COCCN1C2=NC(=NC(=C2)C3(CC3)S(=O)(=O)C)C4=C5C=CNC5=CC=C4
How it was run: as §1

[3] = compound: C[C@H](C1=CC=C(C=C1)C(=O)NC2=C3C=CNC3=NC=C2)N
How it was run: as §1

duvelisib = compound: C[C@H](Nc1ncnc2nc[nH]c12)c1cc2cccc(Cl)c2c(=O)n1-c1ccccc1 [duvelisib]
How it was run: as §1

gandotinib = compound: Cc1cc(Nc2cc(CN3CCOCC3)c3nc(C)c(Cc4ccc(Cl)cc4F)n3n2)n[nH]1 [gandotinib]
How it was run: as §1

tozasertib = compound: Cc1cc(Nc2cc(N3CCN(C)CC3)nc(Sc3ccc(NC(=O)C4CC4)cc3)n2)n[nH]1 [tozasertib]
How it was run: as §1

[4] = compound: Cc1cc(SCc2sc(-c3ccc(C(F)(F)F)cc3)nc2C)ccc1OCC(=O)O
How it was run: as §1

doramapimod = compound: Cc1ccc(-n2nc(C(C)(C)C)cc2NC(=O)Nc2ccc(OCCN3CCOCC3)c3ccccc23)cc1 [doramapimod]
How it was run: as §1

ispinesib = compound: Cc1ccc(C(=O)N(CCCN)[C@@H](c2nc3cc(Cl)ccc3c(=O)n2Cc2ccccc2)C(C)C)cc1 [ispinesib]
How it was run: as §1

bafetinib = compound: Cc1ccc(NC(=O)c2ccc(CN3CC[C@H](N(C)C)C3)c(C(F)(F)F)c2)cc1Nc1nccc(-c2cncnc2)n1 [bafetinib]
How it was run: as §1

[5] = compound: Cc1cccc(CC(=O)N2CCc3c2ccc(-c2cn(C)c4ncnc(N)c24)c3F)n1
How it was run: as §1

nilotinib = compound: Cc1cn(-c2cc(NC(=O)c3ccc(C)c(Nc4nccc(-c5cccnc5)n4)c3)cc(C(F)(F)F)c2)cn1 [nilotinib]
How it was run: as §1

[6] = compound: Cc1nc(Nc2n[nH]c3c2CN(C(=O)N[C@H](CN(C)C)c2ccccc2)C3(C)C)c2sccc2n1
How it was run: as §1

dasatinib = compound: Cc1nc(Nc2ncc(C(=O)Nc3c(C)cccc3Cl)s2)cc(N2CCN(CCO)CC2)n1 [dasatinib]
How it was run: as §1

[7] = compound: Cc1ncc(-c2ccnc(Nc3ccc(S(C)(=O)=O)cc3)n2)n1C(C)C
How it was run: as §1

[8] = compound: Cn1cc(-c2ccc3c(c2)CCN3C(=O)Cc2cccc(C(F)(F)F)c2)c2c(N)ncnc21
How it was run: as §1

[9] = compound: Cn1cc(-c2ccc3nnc(C(F)(F)c4ccc5ncccc5c4)n3n2)cn1
How it was run: as §1

tipifarnib = compound: Cn1cncc1[C@@](N)(c1ccc(Cl)cc1)c1ccc2c(c1)c(-c1cccc(Cl)c1)cc(=O)n2C [tipifarnib]
How it was run: as §1

mubritinib = compound: FC(F)(F)c1ccc(/C=C/c2nc(COc3ccc(CCCCn4ccnn4)cc3)co2)cc1 [mubritinib]
How it was run: as §1

Chain of UniProt P07951 (P07951 whole entry, looked up): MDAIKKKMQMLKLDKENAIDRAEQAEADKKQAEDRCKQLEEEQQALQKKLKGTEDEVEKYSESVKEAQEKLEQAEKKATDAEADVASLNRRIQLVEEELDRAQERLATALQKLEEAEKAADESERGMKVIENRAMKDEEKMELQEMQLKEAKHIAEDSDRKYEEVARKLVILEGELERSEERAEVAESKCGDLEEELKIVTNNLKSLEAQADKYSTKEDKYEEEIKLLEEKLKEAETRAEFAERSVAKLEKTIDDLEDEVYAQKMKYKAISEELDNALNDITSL
Chain of UniProt Q9NV66 (Q9NV66 whole entry, looked up): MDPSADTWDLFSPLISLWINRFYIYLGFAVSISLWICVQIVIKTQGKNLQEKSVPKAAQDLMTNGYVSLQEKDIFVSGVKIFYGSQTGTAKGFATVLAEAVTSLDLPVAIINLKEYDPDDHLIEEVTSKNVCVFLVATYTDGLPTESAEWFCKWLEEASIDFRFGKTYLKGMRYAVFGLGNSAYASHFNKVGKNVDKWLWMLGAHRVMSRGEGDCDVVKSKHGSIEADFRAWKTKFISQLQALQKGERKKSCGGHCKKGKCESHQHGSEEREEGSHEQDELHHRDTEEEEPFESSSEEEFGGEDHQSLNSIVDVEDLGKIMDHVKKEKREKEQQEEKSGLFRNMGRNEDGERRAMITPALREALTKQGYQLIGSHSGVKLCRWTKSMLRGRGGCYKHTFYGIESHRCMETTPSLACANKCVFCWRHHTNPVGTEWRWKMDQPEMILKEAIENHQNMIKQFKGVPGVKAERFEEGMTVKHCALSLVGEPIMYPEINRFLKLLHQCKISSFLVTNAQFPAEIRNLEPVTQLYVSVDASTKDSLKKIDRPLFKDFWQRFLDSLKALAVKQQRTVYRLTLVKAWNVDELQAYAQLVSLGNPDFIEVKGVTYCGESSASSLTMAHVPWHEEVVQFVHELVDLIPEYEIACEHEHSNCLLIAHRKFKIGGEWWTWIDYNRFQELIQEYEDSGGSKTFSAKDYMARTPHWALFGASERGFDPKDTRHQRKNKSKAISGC
Chain of UniProt Q9Y2I8 (Q9Y2I8 whole entry, looked up): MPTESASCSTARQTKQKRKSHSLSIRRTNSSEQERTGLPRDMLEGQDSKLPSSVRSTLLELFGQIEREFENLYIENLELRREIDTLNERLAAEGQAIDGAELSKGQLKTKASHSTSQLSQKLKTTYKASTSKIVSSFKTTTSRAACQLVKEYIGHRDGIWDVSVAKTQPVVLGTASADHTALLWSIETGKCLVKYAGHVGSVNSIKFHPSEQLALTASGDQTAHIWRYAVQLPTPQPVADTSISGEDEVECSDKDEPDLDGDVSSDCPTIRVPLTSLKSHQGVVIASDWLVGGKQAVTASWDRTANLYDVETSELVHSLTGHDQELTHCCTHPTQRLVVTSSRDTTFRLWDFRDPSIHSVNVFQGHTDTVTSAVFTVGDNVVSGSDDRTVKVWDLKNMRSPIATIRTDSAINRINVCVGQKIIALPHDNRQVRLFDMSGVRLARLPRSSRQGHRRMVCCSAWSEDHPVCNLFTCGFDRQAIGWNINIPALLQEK
Chain of UniProt Q9BVJ6 (Q9BVJ6 whole entry, looked up): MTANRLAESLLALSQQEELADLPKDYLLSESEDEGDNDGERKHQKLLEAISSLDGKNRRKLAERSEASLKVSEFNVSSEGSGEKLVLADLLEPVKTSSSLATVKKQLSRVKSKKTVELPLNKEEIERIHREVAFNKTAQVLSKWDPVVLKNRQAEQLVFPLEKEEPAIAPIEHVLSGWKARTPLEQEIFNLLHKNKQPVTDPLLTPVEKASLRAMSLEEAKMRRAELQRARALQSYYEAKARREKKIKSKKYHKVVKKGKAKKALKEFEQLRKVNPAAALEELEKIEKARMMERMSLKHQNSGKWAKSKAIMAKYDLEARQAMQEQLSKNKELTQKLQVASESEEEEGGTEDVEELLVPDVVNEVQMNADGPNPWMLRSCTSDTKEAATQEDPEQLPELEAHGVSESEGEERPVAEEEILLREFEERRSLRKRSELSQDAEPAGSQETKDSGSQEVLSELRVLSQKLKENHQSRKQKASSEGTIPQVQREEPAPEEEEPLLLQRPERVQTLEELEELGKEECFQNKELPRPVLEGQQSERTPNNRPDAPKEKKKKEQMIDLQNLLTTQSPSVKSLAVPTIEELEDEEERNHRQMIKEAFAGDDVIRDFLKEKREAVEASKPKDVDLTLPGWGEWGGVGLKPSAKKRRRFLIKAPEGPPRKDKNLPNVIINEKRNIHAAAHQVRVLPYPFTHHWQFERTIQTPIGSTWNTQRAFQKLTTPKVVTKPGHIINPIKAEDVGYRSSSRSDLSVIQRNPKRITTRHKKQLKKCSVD
Chain of UniProt P22314 (P22314 whole entry, looked up): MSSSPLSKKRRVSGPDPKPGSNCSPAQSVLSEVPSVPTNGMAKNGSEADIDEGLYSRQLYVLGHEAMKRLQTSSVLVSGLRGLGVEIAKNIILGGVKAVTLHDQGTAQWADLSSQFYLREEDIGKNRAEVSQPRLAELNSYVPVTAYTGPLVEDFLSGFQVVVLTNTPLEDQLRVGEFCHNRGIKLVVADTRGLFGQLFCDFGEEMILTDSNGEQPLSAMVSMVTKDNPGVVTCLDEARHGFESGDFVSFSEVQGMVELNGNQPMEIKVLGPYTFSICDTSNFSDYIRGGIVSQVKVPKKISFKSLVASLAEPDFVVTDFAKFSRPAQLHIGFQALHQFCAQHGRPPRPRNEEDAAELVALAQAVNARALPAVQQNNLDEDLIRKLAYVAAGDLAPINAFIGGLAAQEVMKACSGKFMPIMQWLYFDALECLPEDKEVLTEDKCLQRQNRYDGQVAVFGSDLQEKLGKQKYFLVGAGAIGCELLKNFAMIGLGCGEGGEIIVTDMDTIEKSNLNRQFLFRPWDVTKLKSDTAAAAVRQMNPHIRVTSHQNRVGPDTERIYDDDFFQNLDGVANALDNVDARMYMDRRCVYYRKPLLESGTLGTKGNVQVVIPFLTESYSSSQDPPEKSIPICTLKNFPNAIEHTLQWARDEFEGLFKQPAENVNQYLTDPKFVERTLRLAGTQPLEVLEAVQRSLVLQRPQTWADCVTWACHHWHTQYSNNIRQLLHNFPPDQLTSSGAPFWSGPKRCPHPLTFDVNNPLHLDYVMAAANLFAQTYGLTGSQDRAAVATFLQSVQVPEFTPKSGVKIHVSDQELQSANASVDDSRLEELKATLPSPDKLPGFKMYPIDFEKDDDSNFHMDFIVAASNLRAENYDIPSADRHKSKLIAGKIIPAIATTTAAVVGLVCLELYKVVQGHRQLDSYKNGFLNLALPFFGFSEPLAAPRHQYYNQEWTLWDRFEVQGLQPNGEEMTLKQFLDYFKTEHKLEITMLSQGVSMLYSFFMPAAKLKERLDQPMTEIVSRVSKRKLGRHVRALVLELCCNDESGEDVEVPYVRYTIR
Chain of UniProt Q86SZ2 (Q86SZ2 whole entry, looked up): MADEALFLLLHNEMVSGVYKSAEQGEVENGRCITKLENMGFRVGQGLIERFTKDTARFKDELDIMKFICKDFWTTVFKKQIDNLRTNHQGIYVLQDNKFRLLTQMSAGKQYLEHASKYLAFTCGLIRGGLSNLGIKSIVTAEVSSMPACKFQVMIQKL
Chain of UniProt P49754 (P49754 whole entry, looked up): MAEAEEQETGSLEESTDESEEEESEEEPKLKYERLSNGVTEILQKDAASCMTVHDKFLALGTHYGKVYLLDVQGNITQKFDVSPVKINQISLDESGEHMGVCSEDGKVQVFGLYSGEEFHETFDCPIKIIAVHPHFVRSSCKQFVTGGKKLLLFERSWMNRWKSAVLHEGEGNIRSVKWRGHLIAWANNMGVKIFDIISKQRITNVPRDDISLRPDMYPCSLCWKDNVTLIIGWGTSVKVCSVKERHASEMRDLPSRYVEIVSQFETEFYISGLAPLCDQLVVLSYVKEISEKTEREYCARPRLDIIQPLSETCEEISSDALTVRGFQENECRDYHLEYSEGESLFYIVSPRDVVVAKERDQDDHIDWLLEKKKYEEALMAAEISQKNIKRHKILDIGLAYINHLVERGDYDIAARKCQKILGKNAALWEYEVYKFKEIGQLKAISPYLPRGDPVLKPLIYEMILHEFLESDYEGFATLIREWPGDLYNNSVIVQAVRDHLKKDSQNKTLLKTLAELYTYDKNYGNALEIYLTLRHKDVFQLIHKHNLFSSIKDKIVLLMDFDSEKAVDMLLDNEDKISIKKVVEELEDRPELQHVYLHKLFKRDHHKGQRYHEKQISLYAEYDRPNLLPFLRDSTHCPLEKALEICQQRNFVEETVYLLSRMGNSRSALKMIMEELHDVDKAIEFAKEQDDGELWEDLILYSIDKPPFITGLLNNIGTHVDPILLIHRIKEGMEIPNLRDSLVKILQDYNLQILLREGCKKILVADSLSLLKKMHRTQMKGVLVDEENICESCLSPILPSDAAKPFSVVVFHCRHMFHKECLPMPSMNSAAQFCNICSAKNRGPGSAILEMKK
Chain of UniProt O75674 (O75674 whole entry, looked up): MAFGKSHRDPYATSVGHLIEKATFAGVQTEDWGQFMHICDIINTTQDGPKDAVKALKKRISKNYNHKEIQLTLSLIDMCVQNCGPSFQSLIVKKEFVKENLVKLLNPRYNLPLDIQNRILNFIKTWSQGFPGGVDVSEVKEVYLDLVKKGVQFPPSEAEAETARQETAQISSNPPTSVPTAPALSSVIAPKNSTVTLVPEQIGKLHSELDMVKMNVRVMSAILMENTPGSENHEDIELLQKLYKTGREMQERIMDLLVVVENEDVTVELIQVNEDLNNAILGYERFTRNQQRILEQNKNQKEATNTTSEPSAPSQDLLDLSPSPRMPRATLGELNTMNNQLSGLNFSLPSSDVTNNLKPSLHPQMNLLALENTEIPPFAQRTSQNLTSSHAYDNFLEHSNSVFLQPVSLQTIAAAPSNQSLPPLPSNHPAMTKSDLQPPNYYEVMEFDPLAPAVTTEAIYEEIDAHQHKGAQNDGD

Target | log2 fold change [1] | log2 fold change (crizotinib) | log2 fold change [2] | log2 fold change [3] | log2 fold change (duvelisib) | log2 fold change (gandotinib) | log2 fold change (tozasertib) | log2 fold change [4] | log2 fold change (doramapimod) | log2 fold change (ispinesib) | log2 fold change (bafetinib) | log2 fold change [5] | log2 fold change (nilotinib) | log2 fold change [6] | log2 fold change (dasatinib) | log2 fold change [7] | log2 fold change [8] | log2 fold change [9] | log2 fold change (tipifarnib) | log2 fold change (mubritinib)
VPS41 (UniProt P49754) | 0.003 | -0.213 | -0.009 | 0.03 | 0.008 | -0.117 | 0.01 | 0.046 | 0.034 | -0.138 | -0.134 | 0.034 | -0.012 | -0.039 | -0.094 | -0.03 | 0 | 0.013 | -0.084 | 0.08
WBP4 (UniProt O75554) | -0.032 | 0.059 | 0.004 | -0.015 | 0.011 | -0.022 | -0.016 | 0.01 | 0.018 | -0.044 | -0.043 | 0.14 | 0.001 | -0.006 | 0.014 | -0.023 | 0.037 | 0.047 | 0.023 | 0.06
TRAPPC6B (UniProt Q86SZ2) | -0.008 | 0.024 | 0.111 | -0.069 | 0.044 | -0.045 | 0.014 | -0.014 | 0.025 | 0.014 | -0.005 | -0.024 | -0.008 | -0.027 | -0.042 | 0.021 | 0.024 | 0.04 | -0.028 | 0.045
UBE4A isoform 2 (UniProt Q14139) | 0.036 | -0.275 | 0.069 | 0.29 (active) | 0.006 | -0.076 | 0.037 | 0.117 | -0.023 | -0.172 | 0.01 | 0.065 | -0.111 | -0.162 | -0.196 | 0.015 | -0.183 | -0.023 | -0.092 | 0.021
UFD1 isoform 1 (UniProt Q92890) | -0.029 | 0.004 | -0.032 | -0.022 | 0.043 | -0.099 | -0.027 | -0.04 | 0.007 | 0.036 | -0.007 | 0.01 | 0.025 | -0.019 | 0.031 | -0.003 | 0.006 | 0.002 | -0.046 | 0.041
TPM2 (UniProt P07951) | -0.016 | -0.012 | -0.167 | -0.29 | -0.131 | -0.046 | 0 | -0.117 | 0.059 | 0.122 | 0.034 | 0.003 | 0.126 | -0.097 | 0.072 | 0.064 | -0.019 | -0.015 | 0.086 | 0.025
UBA1 (UniProt P22314) | 0.127 | -0.338 | 0.091 | 0.017 | -0.014 | -0.068 | 0.066 | 0.148 | -0.031 | -0.11 | 0.034 | 0.187 | -0.089 | -0.062 | -0.216 | 0.062 | 0.027 | 0.121 | -0.235 | 0.395 (active)
TRMT2A (UniProt Q8IZ69) | -0.034 | -0.016 | -0.072 | 0.152 | -0.041 | 0.019 | 0.063 | 0.045 | 0.07 | -0.122 | 0.059 | -0.001 | 0.021 | -0.048 | -0.019 | -0.064 | 0 | 0.009 | 0.03 | -0.005
TOM1L1 (UniProt O75674) | -0.001 | 0.08 | 0.184 | -0.059 | 0.102 | -0.342 (active) | -0.03 | 0.011 | -0.021 | -0.016 | -0.025 | -0.265 (active) | -0.003 | -0.069 | -0.04 | 0.087 | 0.031 | 0.032 | 0.06 | 0.034
TMEM173 (UniProt Q86WV6) | 0.042 | 0.147 | 0.041 | 0.004 | 0.017 | -0.151 | 0.01 | 0.078 | 0.023 | 0.037 | 0.007 | 0.019 | -0.129 | -0.013 | -0.156 | 0.003 | 0.001 | -0.046 | 0.021 | 0.066
TMEM161A (UniProt Q9NX61) | -0.038 | -0.026 | -0.006 | 0.001 | -0.032 | -0.156 | -0.145 | 0.051 | -0.023 | -0.251 | -0.156 | 0.043 | -0.157 | 0.023 | -0.09 | -0.021 | -0.05 | -0.025 | -0.165 | 0.027
TYW1 (UniProt Q9NV66) | 0.038 | 0.143 | 0.032 | 0.053 | 0.035 | -0.004 | 0.037 | 0.021 | 0.008 | 0.179 | -0.003 | 0.033 | -0.107 | -0.005 | 0.015 | 0.04 | -0.001 | -0.085 | -0.041 | -0.075
TUT4 (UniProt Q5TAX3) | 0.069 | 0.075 | -0.286 | 0.095 | 0.166 | 0.024 | 0.044 | 0.195 | -0.003 | -0.124 | -0.281 | 0.074 | -0.153 | 0.01 | -0.105 | -0.116 | -0.097 | -0.066 | -0.049 | -0.01
UTP14A (UniProt Q9BVJ6) | -0.059 | -0.035 | -0.382 | 0.274 | -0.128 | 0.151 | 0.05 | 0.065 | 0.172 | -0.171 | 0.157 | 0 | 0.011 | -0.009 | 0.07 | -0.118 | -0.285 | -0.09 | 0.089 | -0.086
TNFRSF10A (UniProt O00220) | -0.008 | 0.037 | 0.047 | -0.073 | 0 | 0.019 | -0.024 | -0.019 | -0.023 | -0.075 | -0.044 | -0.051 | 0.061 | -0.055 | -0.015 | 0.058 | -0.082 | -0.005 | -0.054 | -0.05
WDR37 isoform 2 (UniProt Q9Y2I8) | 0.026 | 0 | 0.041 | 0.11 | -0.113 | 0.069 | 0.055 | 0.15 | 0.02 | 0.055 | 0.039 | -0.093 | -0.073 | 0.039 | 0.005 | -0.05 | -0.024 | 0.017 | 0.083 | -0.021
